# Laboratory results published in PubChem BioAssay.
# A number with no mark means an inactive call. This is one part of the list. Calls of active or inactive are those of the source.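 Rule for the calls, unless noted: active = mean inhibition over three repeats above a set limit taken from the earlier primary screen (cut at about 38% in these data); inactive = the rest.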
# Key:
# [1] = system: transactivating tegument protein VP16 (Human herpesvirus 1); experiment: VP16 transactivation reporter inhibitors, counter-screen for SRC2 inhibitor project, cell-based, luminescence, single concentration (AID 652007; in the data active = inhibition above about 36%); settings: cell-based VP16 transactivation luciferase reporter, at 8.9 µM, stronger effect = higher value
# [2] = molecular target: Nuclear receptor coactivator 2 (Homo sapiens) (UniProt Q15596); experiment: SRC2 coactivator transcriptional activity inhibitors, confirmation, cell-based, luminescence, HEK293, triplicate (AID 652008;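 active = mean inhibition above 46.5%, the solvent-only control mean plus 3 SD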;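 note: 0% = DMSO-treated cells and 100% = Gossypol at 36 µM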); settings: HEK293 GAL4-SRC2 luciferase reporter, at 8.9 µM, stronger effect = higher value
# Chain of Nuclear receptor coactivator 2 (Homo sapiens) (Q15596 whole entry, looked up, the tested form may be a part): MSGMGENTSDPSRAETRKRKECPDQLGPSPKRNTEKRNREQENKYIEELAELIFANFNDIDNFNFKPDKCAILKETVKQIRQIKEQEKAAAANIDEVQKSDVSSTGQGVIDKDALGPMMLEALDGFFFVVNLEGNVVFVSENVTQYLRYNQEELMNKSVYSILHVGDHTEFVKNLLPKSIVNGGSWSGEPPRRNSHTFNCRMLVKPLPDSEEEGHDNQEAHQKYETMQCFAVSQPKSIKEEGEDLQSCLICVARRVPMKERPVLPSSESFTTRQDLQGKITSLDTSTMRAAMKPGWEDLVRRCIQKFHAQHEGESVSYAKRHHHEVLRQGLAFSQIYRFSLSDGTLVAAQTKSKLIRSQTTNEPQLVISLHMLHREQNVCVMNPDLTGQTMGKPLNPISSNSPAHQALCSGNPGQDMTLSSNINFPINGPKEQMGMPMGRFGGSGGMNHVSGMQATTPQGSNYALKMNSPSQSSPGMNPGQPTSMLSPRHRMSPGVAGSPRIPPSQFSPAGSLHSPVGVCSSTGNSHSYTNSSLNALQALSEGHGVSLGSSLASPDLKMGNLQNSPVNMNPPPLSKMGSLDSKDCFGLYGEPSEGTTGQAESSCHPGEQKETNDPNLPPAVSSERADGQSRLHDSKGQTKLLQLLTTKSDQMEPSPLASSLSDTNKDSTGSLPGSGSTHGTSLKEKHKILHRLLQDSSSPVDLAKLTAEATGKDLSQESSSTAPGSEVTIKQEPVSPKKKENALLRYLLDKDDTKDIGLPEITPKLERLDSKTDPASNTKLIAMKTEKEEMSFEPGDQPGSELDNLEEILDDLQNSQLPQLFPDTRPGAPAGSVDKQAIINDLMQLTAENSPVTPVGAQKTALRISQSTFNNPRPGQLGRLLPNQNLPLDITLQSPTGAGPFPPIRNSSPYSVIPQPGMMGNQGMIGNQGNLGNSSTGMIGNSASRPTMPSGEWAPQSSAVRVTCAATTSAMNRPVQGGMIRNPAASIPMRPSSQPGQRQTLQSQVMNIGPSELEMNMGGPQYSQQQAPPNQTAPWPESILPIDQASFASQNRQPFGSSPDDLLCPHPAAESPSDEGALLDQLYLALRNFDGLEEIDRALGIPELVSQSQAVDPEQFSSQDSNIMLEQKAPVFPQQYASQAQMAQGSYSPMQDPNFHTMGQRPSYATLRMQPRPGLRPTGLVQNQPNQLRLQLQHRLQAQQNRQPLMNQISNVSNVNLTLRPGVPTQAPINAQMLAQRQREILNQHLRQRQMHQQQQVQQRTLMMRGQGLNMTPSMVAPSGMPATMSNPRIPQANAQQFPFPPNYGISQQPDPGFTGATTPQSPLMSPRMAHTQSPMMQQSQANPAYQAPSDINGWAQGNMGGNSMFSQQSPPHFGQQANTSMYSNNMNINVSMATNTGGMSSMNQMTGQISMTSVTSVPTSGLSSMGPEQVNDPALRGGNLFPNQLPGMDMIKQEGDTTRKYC
# [3] = molecular target: Galanin receptor type 2 (Homo sapiens) (UniProt O43603); experiment: GALR2 antagonists, retest of hits, confirmation, cell-based (AID 866; in the data active = inhibition above about 27%;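 note: cells stimulated with galanin at about its EC80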); settings: GALR2-expressing cells, antagonist mode, at 4 µM, stronger effect = higher value
# Chain of Galanin receptor type 2 (Homo sapiens) (O43603 whole entry, looked up): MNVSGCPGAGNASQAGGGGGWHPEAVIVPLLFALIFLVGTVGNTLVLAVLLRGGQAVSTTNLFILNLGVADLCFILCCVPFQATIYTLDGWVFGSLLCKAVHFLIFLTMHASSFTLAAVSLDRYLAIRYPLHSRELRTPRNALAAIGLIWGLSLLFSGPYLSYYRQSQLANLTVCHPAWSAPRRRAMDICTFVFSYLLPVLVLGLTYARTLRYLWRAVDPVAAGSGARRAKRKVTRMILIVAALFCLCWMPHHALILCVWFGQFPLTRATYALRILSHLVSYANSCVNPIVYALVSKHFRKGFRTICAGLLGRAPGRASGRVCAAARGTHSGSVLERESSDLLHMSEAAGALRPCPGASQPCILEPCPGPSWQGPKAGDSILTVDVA
# [4] = inhibitors of NFAT-driven beta-lactamase reporter, confirmation, counter-screen for GALR2 antagonist project, CHO NFAT-bla cells, FRET readout (AID 867;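 active = inhibition above the mean inhibition across tested compounds plus 3 SD, cut at about 27% in these data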;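 note: 0% = 500 nM thapsigargin stimulated wells and 100% = unstimulated BSA only wells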); settings: thapsigargin-stimulated, at 4.2 µM, stronger effect = higher value
# [5] = Gal4-VP16 luciferase reporter inhibitors, counter-screen for COUP-TFII antagonist project, cell-based, luminescence, HEK293 (AID 687007; in the data active = inhibition above about 13%); settings: at 8.5 µM, stronger effect = higher value
# [6] = molecular target: COUP transcription factor 2 (Homo sapiens) (UniProt P24468); experiment: NR2F2 transcriptional activity inhibitors, confirmation, cell-based, luciferase reporter, HEK293, triplicate (AID 687008); settings: HEK293 NGFI-A luciferase reporter, luminescence; at 8.5 µM; stronger effect = higher value;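 note: 100% = cells given the luciferase reporter alone without the COUP-TF2 vector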
# Chain of COUP transcription factor 2 (Homo sapiens) (P24468 whole entry, looked up): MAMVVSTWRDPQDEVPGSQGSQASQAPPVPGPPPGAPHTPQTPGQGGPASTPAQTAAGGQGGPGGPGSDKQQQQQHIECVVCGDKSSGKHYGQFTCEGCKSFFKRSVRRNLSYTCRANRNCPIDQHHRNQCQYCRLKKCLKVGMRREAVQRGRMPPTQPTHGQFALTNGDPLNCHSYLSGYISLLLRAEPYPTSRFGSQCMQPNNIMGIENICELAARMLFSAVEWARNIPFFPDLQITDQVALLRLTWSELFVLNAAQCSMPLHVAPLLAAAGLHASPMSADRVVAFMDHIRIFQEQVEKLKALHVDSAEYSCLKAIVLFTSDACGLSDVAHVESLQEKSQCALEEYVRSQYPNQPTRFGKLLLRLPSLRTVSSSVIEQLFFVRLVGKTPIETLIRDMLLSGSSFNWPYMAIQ
# [7] = molecular target: (Lyso)-N-acylphosphatidylethanolamine lipase (Mus musculus) (UniProt Q8VD66); experiment: ABHD4 inhibitors, retest, confirmation, biochemical, fluorescence polarization, mouse (AID 720658;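 active = mean inhibition across replicates above the hit cutoff set in the primary screen, cut at about 30% in these data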;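 note: 0% = wild-type ABHD4 with DMSO and 100% = catalytically dead S159A mutant with DMSO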); settings: purified mABHD4, FP-Rh probe fluorescence polarization; at 8.92 µM; stronger effect = higher value
# Chain of (Lyso)-N-acylphosphatidylethanolamine lipase (Mus musculus) (Q8VD66 whole entry, looked up): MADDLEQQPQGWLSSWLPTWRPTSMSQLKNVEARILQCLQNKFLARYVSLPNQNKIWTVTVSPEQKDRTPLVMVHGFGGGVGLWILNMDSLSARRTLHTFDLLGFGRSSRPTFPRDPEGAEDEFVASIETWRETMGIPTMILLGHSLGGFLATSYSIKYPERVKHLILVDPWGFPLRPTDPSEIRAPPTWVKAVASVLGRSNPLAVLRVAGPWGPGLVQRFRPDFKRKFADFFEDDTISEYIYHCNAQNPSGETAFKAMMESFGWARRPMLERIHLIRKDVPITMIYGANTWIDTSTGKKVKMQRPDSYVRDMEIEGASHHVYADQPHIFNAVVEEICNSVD
# [8] = compounds interfering with TAMRA-BSA probe, counter-screen for TCR-CD3 interaction inhibitor project, biochemical, fluorescence, TAMRA-labeled BSA (AID 652035; in the data active = inhibition above about 23%;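 note: 0% = buffer low control and 100% = reference high control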); settings: TAMRA-labeled BSA probe fluorescence counterscreen; at 9.4 µM; stronger effect = higher value
# [9] = system: T-cell receptor (TCR)-CD3 interaction, human; experiment: TCR-CD3 interaction inhibitors, retest, confirmation, biochemical, fluorescence, TAMRA-labeled TCR probe (AID 652036; in the data active = inhibition above about 19%); settings: TAMRA-labeled TCR probe fluorescence binding assay; at 9.4 µM; stronger effect = higher value
# [10] = system: DAF-12 nuclear receptor (Heterodera glycines), GAL4-LBD fusion; experiment: H. glycines DAF-12 receptor agonists, confirmation, cell-based, luminescence, HEK293, GAL4-LBD fusion (AID 743050;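 active = mean activation over triplicate wells above the hit cutoff derived from the earlier primary screen, cut at about 11% in these data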;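 note: 0% = DMSO low control and 100% = 2 mM sodium butyrate high control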); settings: HEK293 GAL4-hgDAF12 luciferase reporter, agonist mode; at 6.8 µM; stronger effect = higher value; percent of butyrate response
# [11] = molecular target: Oxysterols receptor LXR-beta (Homo sapiens) (UniProt P55055); experiment: LXR agonists, Gal4 luciferase reporter, confirmation, counter-screen for hgDAF-12 agonist project, cell-based, luminescence, HEK293, H. glycines campaign (AID 743051;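 active = mean activation of the triplicate above a set limit carried over from the primary screen, none filed active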); settings: 24 h, at 6.8 µM, stronger effect = higher value
# Chain of Oxysterols receptor LXR-beta (Homo sapiens) (P55055 whole entry, looked up, the tested form may be a part): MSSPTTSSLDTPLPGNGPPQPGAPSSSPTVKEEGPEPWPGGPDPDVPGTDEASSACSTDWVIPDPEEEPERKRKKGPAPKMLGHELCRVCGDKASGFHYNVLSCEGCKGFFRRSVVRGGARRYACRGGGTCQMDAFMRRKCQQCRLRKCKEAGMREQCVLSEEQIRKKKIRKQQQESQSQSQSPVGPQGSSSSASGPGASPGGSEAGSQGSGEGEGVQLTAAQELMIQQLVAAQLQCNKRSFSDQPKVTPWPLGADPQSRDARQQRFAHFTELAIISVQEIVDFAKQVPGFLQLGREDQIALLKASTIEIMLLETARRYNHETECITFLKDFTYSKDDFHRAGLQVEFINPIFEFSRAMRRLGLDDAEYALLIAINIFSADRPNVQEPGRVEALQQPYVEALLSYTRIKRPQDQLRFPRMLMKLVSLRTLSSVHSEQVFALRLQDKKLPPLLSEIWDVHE
# [12] = molecular target: Oxysterols receptor LXR-beta (Homo sapiens) (UniProt P55055); experiment: LXR agonists, Gal4 luciferase reporter, confirmation, counter-screen for hcDAF-12 agonist project, cell-based, luminescence, HEK293, H. contortus campaign (AID 743027;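 active = mean percent activation of the reporter above a cutoff set as the average over tested compounds plus their standard deviation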); settings: HEK293 Gal4-LXR tk-luc reporter, 24 h, at 6.8 µM, stronger effect = higher value, normalized: DMSO 0%, positive control 100%
# [13] = system: Nuclear hormone receptor DAF-12 (Haemonchus contortus); experiment: H. contortus DAF-12 receptor agonists, confirmation, cell-based, luminescence, HEK293, lit1-tk-luc, triplicate (AID 743032;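 active = mean activation across triplicate tests above the threshold derived from the earlier primary screen, cut at about 5.5% in these data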;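 note: 0% = DMSO only wells and 100% = 3 µM Δ7-dafachronic acid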); settings: HEK293 hcDAF-12 lit1-tk-luc reporter, at 6.8 µM, stronger effect = higher value, % of Δ7-dafachronic acid response
compound,measurement,setting,value
CC(=O)C1C(=O)c2c(cccc2[N+](=O)[O-])C1=Nc1cccc(Cl)c1 (stereo not drawn),inhibition,[1],-60.3%
same,inhibition,[2],-35.9%
CC(C)[C@H](CO)Nc1nc(NCc2ccc(S(N)(=O)=O)cc2)c2ncn(C(C)C)c2n1,inhibition,[1],14.3%
same,inhibition,[2],37.8%
Cc1ccc(C)c(-c2nc3cc(N)ccc3o2)c1,inhibition,[1],36.8% (active)
same,inhibition,[2],55% (active)
Cc1ccc(C(=O)c2cnc3ccccc3c2-c2ccccc2)cc1,inhibition,[1],-3.52%
same,inhibition,[2],16.4%
COC(=O)Cc1ccc(NC(=O)c2ccccc2Cl)cc1,inhibition,[1],-35.8%
same,inhibition,[2],8.14%
COc1cccc2c1C(CO)N1C(C#N)C3CC(C(=O)O)C(C1C2)N3C (stereo not drawn),inhibition,[1],40.5% (active)
same,inhibition,[2],66.1% (active)
CC(C)(CO)CNC(=O)CCc1nnc(-c2ccc(-c3ccccc3)cc2)o1,inhibition,[1],0.83%
same,inhibition,[2],-13.5%
Cc1ccc(S(=O)(=O)N2CCN(C(=O)c3cc4c(C)nn(-c5ccccc5C)c4s3)CC2)cc1,inhibition,[1],4.9%
same,inhibition,[2],4.62%
CN(C)S(=O)(=O)c1cccc(NC(=O)COC(=O)C2(c3ccccc3F)CCCC2)c1,inhibition,[3],17.7%
same,inhibition,[4],15.1%
CCC(=O)Nc1ccc(C(=O)CSc2nnc(CNc3ccc(Cl)cc3)o2)cc1OC,inhibition,[5],-6.4%
same,inhibition,[6],17.3%
Cc1ccccc1OCC(=O)Nc1ccc(N2CCN(C(=O)C(C)C)CC2)c(Cl)c1,inhibition,[5],-4.24%
same,inhibition,[6],10.5%
Cc1ccc(NC(=O)C2CC(=O)N(c3ccc4c(c3)OCCO4)C2)cc1S(=O)(=O)N1CCCCCC1 (stereo not drawn),inhibition,[5],-2.18%
same,inhibition,[6],14.1%
CC(C)c1ccc(CC(=O)N2CCC2(C)C(=O)NS(=O)(=O)c2ccc(C(C)(C)C)cc2)cc1 (stereo not drawn),inhibition,[7],68.5% (active)
Oc1ccc(/C=N/Nc2ccc(C(F)(F)F)cn2)cc1O,inhibition,[7],34% (active)
COc1ccc(OC)c(CNC(=O)Cn2nc(C)c3c(C)n(-c4ccc(C)cc4)nc3c2=O)c1,inhibition,[5],-4.78%
same,inhibition,[6],51.1% (active)
Cc1oc2cc(Br)c(O)c(Br)c2c1C(=O)c1ccccc1,inhibition,[7],53% (active)
O=C(Nc1ccc(S(=O)(=O)NCC2CCCO2)cc1)c1ccc(F)cc1 (stereo not drawn),inhibition,[5],3.93%
same,inhibition,[6],13.8%
Cc1ccc(Nc2nc(CSc3nnc(-c4ccncc4)n3-c3ccccc3C)cs2)cc1,inhibition,[5],-8.65%
same,inhibition,[6],11.9%
Cc1cc2ccccc2n1CCNC(=O)COc1ccc2ccccc2c1,inhibition,[8],8.77%
same,inhibition,[9],2.99%
same,inhibition,[7],1.54%
CN(CCc1ccccc1)C(=O)c1cccc(NC(=O)Cc2cccc(NC(=O)C3CCCN(C(=O)CCc4ccccc4)C3)c2)c1 (stereo not drawn),inhibition,[5],-3.76%
same,inhibition,[6],15.9%
CCc1ccc(-c2nc(SCC(=O)NC3CCCC3)n[nH]2)cc1,inhibition,[5],-22.9%
same,inhibition,[6],11.9%
COc1ccc(-c2c(-c3cc(OC)cc(OC)c3)n(C)c3ccc(-c4ccn[nH]4)cc23)cc1,inhibition,[8],1.44%
same,inhibition,[9],-1.35%
CC(C)(C)C(=O)OCc1nc(-c2ccc(O)c(O)c2)cs1,inhibition,[7],28.1%
CCN(CC)P(=O)(C(NC(=O)OC)C(F)(F)C(F)(F)C(F)(F)C(F)F)N(CC)CC (stereo not drawn),inhibition,[5],7.83%
same,inhibition,[6],14.8%
COc1ccc(Br)cc1C(=O)NC(=S)Nc1cc(-c2nc3ccccc3[nH]2)ccc1C,inhibition,[8],17.9%
same,inhibition,[9],34.4% (active)
COc1ccc(NC(=O)C2Cc3c(-c4cccc(NC(C)=O)c4)ccnc3O2)cc1OC (stereo not drawn),inhibition,[5],-1.35%
same,inhibition,[6],14.6%
Cc1ccc(OCC(=O)Nc2ccc(N3CCN(C(=O)c4ccco4)CC3)cc2)c(C)c1,inhibition,[5],4.51%
same,inhibition,[6],24.3%
Cc1nc(C(=O)NCc2ccccc2)sc1C1(C)CC(c2cccnc2)=NO1 (stereo not drawn),inhibition,[5],-2.73%
same,inhibition,[6],6.06%
COc1cc(/C=C/C(=O)n2cnc3ccccc32)cc(OC)c1OC,inhibition,[5],-14.2%
same,inhibition,[6],16.1%
COc1ccc(Br)cc1/C=N/Nc1ccc(Cl)c(C(=O)O)c1,inhibition,[7],32.5% (active)
CCOC(=O)C1(CCOc2ccccc2)CCN(Cc2cc(OC)cc(OC)c2)CC1,inhibition,[5],6.8%
same,inhibition,[6],9.24%
O=C(N/N=C/c1ccco1)c1ccc(C(=O)N/N=C/c2ccco2)o1,inhibition,[8],-19.7%
same,inhibition,[9],28.2% (active)
c1ccc(Cc2ccc(OCCn3ccnc3)cc2)cc1,inhibition,[5],-6.15%
same,inhibition,[6],9.96%
Cc1ccc(CNC(=O)Nc2nnc([C@H]3C[C@H](O)[C@@H](CO)O3)s2)cc1,inhibition,[5],-1.25%
same,inhibition,[6],11.2%
NS(=O)(=O)c1ccc(CCNc2nc(C(F)(F)F)nc3ccccc23)cc1,inhibition,[5],-10.4%
same,inhibition,[6],0.16%
CCCCn1c(SCc2ncc(-c3ccccc3)o2)nc2cc(S(N)(=O)=O)ccc21,inhibition,[5],6.53%
same,inhibition,[6],14.4%
CCOC(=O)N1CCN(C(=O)C[C@@H]2C(=O)N(CCc3ccc(Cl)cc3)C3=CCCC[C@]32C(=O)OCC)CC1,inhibition,[5],-8.45%
same,inhibition,[6],9.27%
O=C(c1cc(C(=O)N2CCN(c3ccc(F)cc3)CC2)cc([N+](=O)[O-])c1)N1CCN(c2ccc(F)cc2)CC1,inhibition,[5],-2.78%
same,inhibition,[6],46.7% (active)
Cc1ccc(-c2nn(-c3ccccc3)cc2/C=C/C(=O)Nc2cccc(S(N)(=O)=O)c2)cc1,inhibition,[8],26.6% (active)
same,inhibition,[9],48.1% (active)
N#CC(C#N)=CN=c1ccn(Cc2ccc(Cl)cc2Cl)cc1,inhibition,[5],-2.5%
same,inhibition,[6],9.12%
CCOCC(=O)NCc1ccc2c(c1)cc(C)n2C,inhibition,[8],6.46%
same,inhibition,[9],6.18%
O=C(O)c1cc([N+](=O)[O-])c(Nc2cccc3ccccc23)c([N+](=O)[O-])c1,inhibition,[7],39.9% (active)
CC(=O)Oc1ccc(N(C(C)=O)S(=O)(=O)c2ccc3ccccc3c2)cc1Br,inhibition,[7],30.6% (active)
CN(c1cccc(NC(=O)c2ccc(CN3CCc4ccccc4C3)cc2)c1)S(C)(=O)=O,inhibition,[5],4.04%
same,inhibition,[6],41.2% (active)
O=C(Nc1ccc(S(=O)(=O)N2CCOCC2)cc1)C1CCN(S(=O)(=O)c2ccc(Cl)cc2)CC1,inhibition,[5],0.86%
same,inhibition,[6],12.2%
Cc1ccc(-n2nc3c(=O)n(C(C)C(=O)NCc4ccc5c(c4)OCO5)nc(C)c3c2C)cc1 (stereo not drawn),inhibition,[5],-6.28%
same,inhibition,[6],11.8%
Cc1ccccc1CS(=O)(=O)Cc1ccc(C(=O)Nc2ccc(Cl)cc2)o1,inhibition,[5],-1.58%
same,inhibition,[6],41.5% (active)
CN(C(=O)c1cccc(NC(=O)Cc2cccc([N+](=O)[O-])c2)c1)C1CCCCC1,inhibition,[5],-3.36%
same,inhibition,[6],1.83%
NS(=O)(=O)c1ccc(CCNC(=O)c2ccc(Cl)c(S(=O)(=O)N3CCCCCC3)c2)cc1,inhibition,[5],5.82%
same,inhibition,[6],39.1% (active)
O=C(O)c1ccc(N/N=C/c2cn(-c3ccccc3)nc2-c2cccs2)cc1,activation,[10],19.1% (active)
same,activation,[11],0.89%
CCc1ccc(-c2cc(C(=O)NN3CCN(C)CC3)c3ccccc3n2)cc1,activation,[12],-0.24%
same,activation,[13],0.58%
NC(=O)c1c(NC(=O)c2ccccc2)sc2c1CCCC2,activation,[12],1.21%
same,activation,[13],13.6% (active)
Cc1ccc(S(=O)(=O)Nc2nc3ccccc3nc2N2CCc3ccccc3C2)cc1,activation,[12],0.14%
same,activation,[13],8.94% (active)
COc1ccccc1OCC(=O)O/N=C(\N)c1ccccn1,activation,[12],0.86%
same,activation,[13],5.68% (active)
Cn1c(=O)c(C(=O)Nc2ncccn2)c(O)c2ccccc21,activation,[12],0.73%
same,activation,[13],15.3% (active)
CCc1cc2c(=O)c(-c3ccon3)c(N)oc2cc1OC,activation,[12],0.84%
same,activation,[13],6.18% (active)
CC(C#N)OC(=O)c1cccnc1SCC(=O)Nc1ccc2c(c1)OCO2 (stereo not drawn),activation,[12],0.05%
same,activation,[13],5.55%
COc1ccccc1-c1nnc(NC(=O)c2ccc3ncsc3c2)o1,activation,[12],0.28%
same,activation,[13],10.3% (active)
O=C(COc1cccc(Cl)c1)NCc1ccccc1,activation,[12],-0.12%
same,activation,[13],0.38%
COc1ccc(C(=O)Nc2sc(C)c(C)c2CN2CCOCC2)cc1,activation,[12],0.23%
same,activation,[13],4.47%
COc1ccccc1C(=O)NCc1nnc(SC(C)C(=O)Nc2nccs2)n1C (stereo not drawn),activation,[12],-0.14%
same,activation,[13],4.95%
COc1ccccc1OCc1nc2ccccc2s1,activation,[12],1.64%
same,activation,[13],17.7% (active)
Cc1ccc(NN=Nc2nc3c([nH]2)c(=O)n(C)c(=O)n3C)cc1,activation,[12],-0.08%
same,activation,[13],3.07%
O=C(c1cc(-c2ccccc2O)on1)N1CCCC1,activation,[12],0.82%
same,activation,[13],6.57% (active)
Nc1ccccc1/C=N\N=C/c1ccccc1N,activation,[12],1.76%
same,activation,[13],12.4% (active)
CCOc1ccc(C2c3[nH]c4ccccc4c3CCN2Cc2cn(CC)nc2C)cc1 (stereo not drawn),activation,[12],-0.18%
same,activation,[13],3.63%
O=C(OCC(=O)c1c[nH]c2ccccc12)c1cccc(O)c1,activation,[12],0.27%
same,activation,[13],7.43% (active)
Cc1c(C=O)c2ccccc2n1CC(=O)O,activation,[12],-0.12%
same,activation,[13],1.56%
CC(=O)N1CCN(c2ccccc2NC(=S)NC(=O)c2cc3ccccc3o2)CC1,activation,[12],-0.28%
same,activation,[13],1.71%
O=C(Nc1ccc(Cl)cc1)C1c2cccc[n+]2CC(=O)N1Cc1ccc2c(c1)OCO2 (stereo not drawn),activation,[12],-0.2%
same,activation,[13],2.78%
CC(C)C(=O)Nc1ccc2c(c1)oc1ccccc12,activation,[12],0.52%
same,activation,[13],5.43%
c1ccc(-c2cc(-c3ccccc3)[nH]n2)cc1,activation,[12],1.43%
same,activation,[13],15.7% (active)
